# Source: PubChem BioAssay (NCI)
# Compounds without any hit were thinned out: in the full panel of roughly 79,000, 15% have a hit. Unmarked numbers belong to inactive results. Active and inactive are the calls of the source. No stated cut-off is given here; in the data, active means growth inhibition above about 70%; inactive means the rest.
# Assay: NCI Yeast Anticancer Drug Screen. Data for the rad18 strain (AID 177)
# Settings: S. cerevisiae rad18 mutant growth inhibition; at 1.2 µM; active compounds read high
# Outline: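 DNA-repair-defective yeast; compound treatment; growth inhibition scored against vehicle.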
row,SMILES,growth inhibition
1,Cc1cccc2c(C(O)CBr)cc(-c3ccc(Cl)cc3)nc12 (stereo unspecified),-3%
2,CN(C)C[C@H]1CC[C@@H](CN(C)C)C1=O,21%
3,CC1=C(SCCO)C(=O)c2ccccc2C1=O,-12%
4,COC(=O)CCNc1c2ccccc2nc2cccc([N+](=O)[O-])c12,97% (active)
5,CC(/C=C/c1ccc2c(c1)OCO2)[N+](=O)[O-] (stereo unspecified),10%
6,COC(=O)C1=C(C)NC(C)=C(C(=O)OCCCN2CCC(c3ccccc3)(c3ccccc3)CC2)C1c1cccc([N+](=O)[O-])c1 (stereo unspecified),-7%
7,CCOC(=O)c1cnc2c(C(F)(F)F)cccc2c1N=[N+]=[N-],-5%
8,O=[N+]([O-])c1cc2no[n+]([O-])c2cc1N1CCCCC1,31%
9,COC(=O)c1ccc(NCC2=CC(=O)C=CC2=O)cc1O,18%
10,CCCCCCCCNC(=O)C1=C(C)NC(C)=C(C(=O)NCCCCCCCC)C1,-1%
11,S=C(Nc1ccc(Cl)c(Cl)c1)SCc1ccc2c(c1)OCO2,-7%
12,O=S(=O)(CCCl)c1ccccc1Cl,-1%
13,Nc1ccccc1CC(O)C(=O)O (stereo unspecified),1%
14,CN(C)c1ccc(Sc2ccc3nc(N)nc(N)c3c2)cc1,3%
15,CC(C)C1=CCC2C(=C1)CCC1C(C)(C(=O)O)CCCC21C (stereo unspecified) (tested in a mixture with another compound),-5%
16,Cc1ccc(S(=O)(=O)Oc2cc(Cl)c(Cl)cc2Cl)cc1,-5%
17,CSC(=S)Nc1cc(C)ccn1,-23%
18,CC(C)c1cc(C(C)C)c(O)c(C([O-])[O-])c1.CC(C)c1cc(C(C)C)c(O)c(C([O-])[O-])c1.CC(C)c1cc(C(C)C)c(O)c(C([OH2+])[OH2+])c1.CC(C)c1cc(C(C)C)c(O)c(C([OH2+])[OH2+])c1.[Cu+2].[Cu+2].[OH3+].[OH3+],2%
19,Cc1cc(I)ccc1N,-18%

row,SMILES,growth inhibition
1,CC(Br)C(=O)c1ccc2cc(Br)c3ccccc3c2c1 (stereo unspecified),5%
2,O=C(Nc1ccccc1)OCCc1ccc(Cl)c(Cl)c1,-4%
3,O=Cc1cccc2ccc3ccccc3c12,-6%
4,O=[N+]([O-])CC(SCc1ccccc1)c1ccc2c(c1)OCO2 (stereo unspecified),7%
5,Cc1cc(O)cc(O)c1N=Nc1ccc([N+](=O)[O-])cc1,5%
6,CCCCCCCCCCCCCC[N+](C)(CC(=O)[O-])Cc1ccccc1 (stereo unspecified),3%
7,CC1=NN(c2cccc(Cl)c2)C(=O)C1,-47%
8,CC(=O)OCc1ccc(O)c(C=O)c1,-13%
9,Cc1ccc2ccc3cccc4ccc1c2c34,-4%
10,Cc1nc(-[n+]2nc(-c3ccncc3)nn2-c2ccccc2)sc1C,1%
11,C(CCSC1=NCCN1)CSC1=NCCN1 (tested in a mixture with another compound),26%
12,CCCCCCCCCCC(=O)Cl,25%
13,COC1C=COC2(C)Oc3c(C)c(O)c4c(c3C2=O)/C(=N/C2CCC(O)OC2C)C=C(NC(=O)/C(C)=C\C(=O)C2CC2C(O)C(C)C(O)C(C)C(OC(C)=O)C1C)C4=O (stereo unspecified),0%
14,S=c1[nH]nc(Nc2ccc(Cl)cc2)s1,-3%
15,O=C1CSC(/C=C/c2ccccc2)N1c1ccc(-c2ccc(-n3c(-c4ccccc4)nc4ccccc4c3=O)cc2)cc1 (stereo unspecified),-3%
16,O=C1C=CC(=O)N1c1ccc2c(c1)Cc1cc(NC(=O)C(F)(F)F)ccc1-2,17%
17,Brc1ccc(-c2cc3c(cc2C2SCCS2)OCO3)cc1,-23%
18,C[CH2][Sn]([CH2]C)([O]C(=O)C(OC(C)=O)c1ccccc1)[O]C(=O)C(OC(C)=O)c1ccccc1 (stereo unspecified),4%
19,Cc1ccc2ccc(O)cc2c1,-21%

# Same assay, conditions: S. cerevisiae rad18 mutant growth inhibition; at 3.7 µM; active compounds read high
row,SMILES,growth inhibition
1,Cc1cccc2c(C(O)CBr)cc(-c3ccc(Cl)cc3)nc12 (stereo unspecified),17%
2,CN(C)C[C@H]1CC[C@@H](CN(C)C)C1=O,21%
3,CC1=C(SCCO)C(=O)c2ccccc2C1=O,-10%
4,COC(=O)CCNc1c2ccccc2nc2cccc([N+](=O)[O-])c12,97% (active)
5,CC(/C=C/c1ccc2c(c1)OCO2)[N+](=O)[O-] (stereo unspecified),58%
6,COC(=O)C1=C(C)NC(C)=C(C(=O)OCCCN2CCC(c3ccccc3)(c3ccccc3)CC2)C1c1cccc([N+](=O)[O-])c1 (stereo unspecified),9%
7,CCOC(=O)c1cnc2c(C(F)(F)F)cccc2c1N=[N+]=[N-],-8%
8,O=[N+]([O-])c1cc2no[n+]([O-])c2cc1N1CCCCC1,73% (active)
9,COC(=O)c1ccc(NCC2=CC(=O)C=CC2=O)cc1O,32%
10,CCCCCCCCNC(=O)C1=C(C)NC(C)=C(C(=O)NCCCCCCCC)C1,-2%
11,S=C(Nc1ccc(Cl)c(Cl)c1)SCc1ccc2c(c1)OCO2,34%
12,O=S(=O)(CCCl)c1ccccc1Cl,13%
13,Nc1ccccc1CC(O)C(=O)O (stereo unspecified),4%
14,CN(C)c1ccc(Sc2ccc3nc(N)nc(N)c3c2)cc1,-17%
15,CC(C)C1=CCC2C(=C1)CCC1C(C)(C(=O)O)CCCC21C (stereo unspecified) (tested in a mixture with another compound),-9%
16,Cc1ccc(S(=O)(=O)Oc2cc(Cl)c(Cl)cc2Cl)cc1,-2%
17,CSC(=S)Nc1cc(C)ccn1,-29%
18,CC(C)c1cc(C(C)C)c(O)c(C([O-])[O-])c1.CC(C)c1cc(C(C)C)c(O)c(C([O-])[O-])c1.CC(C)c1cc(C(C)C)c(O)c(C([OH2+])[OH2+])c1.CC(C)c1cc(C(C)C)c(O)c(C([OH2+])[OH2+])c1.[Cu+2].[Cu+2].[OH3+].[OH3+],10%
19,Cc1cc(I)ccc1N,-4%

row,SMILES,growth inhibition
1,CC(Br)C(=O)c1ccc2cc(Br)c3ccccc3c2c1 (stereo unspecified),5%
2,O=C(Nc1ccccc1)OCCc1ccc(Cl)c(Cl)c1,7%
3,O=Cc1cccc2ccc3ccccc3c12,-2%
4,O=[N+]([O-])CC(SCc1ccccc1)c1ccc2c(c1)OCO2 (stereo unspecified),23%
5,Cc1cc(O)cc(O)c1N=Nc1ccc([N+](=O)[O-])cc1,3%
6,CCCCCCCCCCCCCC[N+](C)(CC(=O)[O-])Cc1ccccc1 (stereo unspecified),23%
7,CC1=NN(c2cccc(Cl)c2)C(=O)C1,-34%
8,CC(=O)OCc1ccc(O)c(C=O)c1,9%
9,Cc1ccc2ccc3cccc4ccc1c2c34,0%
10,Cc1nc(-[n+]2nc(-c3ccncc3)nn2-c2ccccc2)sc1C,3%
11,C(CCSC1=NCCN1)CSC1=NCCN1 (tested in a mixture with another compound),52%
12,CCCCCCCCCCC(=O)Cl,21%
13,COC1C=COC2(C)Oc3c(C)c(O)c4c(c3C2=O)/C(=N/C2CCC(O)OC2C)C=C(NC(=O)/C(C)=C\C(=O)C2CC2C(O)C(C)C(O)C(C)C(OC(C)=O)C1C)C4=O (stereo unspecified),0%
14,S=c1[nH]nc(Nc2ccc(Cl)cc2)s1,2%
15,O=C1CSC(/C=C/c2ccccc2)N1c1ccc(-c2ccc(-n3c(-c4ccccc4)nc4ccccc4c3=O)cc2)cc1 (stereo unspecified),1%
16,O=C1C=CC(=O)N1c1ccc2c(c1)Cc1cc(NC(=O)C(F)(F)F)ccc1-2,29%
17,Brc1ccc(-c2cc3c(cc2C2SCCS2)OCO3)cc1,-27%
18,C[CH2][Sn]([CH2]C)([O]C(=O)C(OC(C)=O)c1ccccc1)[O]C(=O)C(OC(C)=O)c1ccccc1 (stereo unspecified),16%
19,Cc1ccc2ccc(O)cc2c1,-32%
